Laboratory results taken from PubChem BioAssay (NCATS).
Records with an inconclusive call do not appear. Calls of active or inactive are those of the source. Calls follow the shape of the dose curve; as a rule, active = well fitted cell-killing curve with a large enough effect; inconclusive = small, poorly fitted or top-dose-only effect, or effect the other way; inactive = no such curve, though single readings can be large or run the other way.

Assay: Quantitative High-Throughput drug screen in 47 multiple myeloma cell lines against the NCATS MIPE library collection: Karpas25_ECACC cell viability assay (AID 1918968; also: nearly all actives have a fitted effect of over 35% in size)
Details: Karpas25 myeloma viability, CellTiter-Glo ATP, 48 h; series mostly up to 45.8 µM
From the text: PI: Beverly A. Mock Ph.D.
Laboratory of Cancer Biology and Genetics,
Center for Cancer Research, National Cancer Institute,
National Institute of Health, Bethesda, Maryland
Drug resistance and disease progression are common in multiple myeloma (MM) patients, underscoring the need for new therapeutic combinations. […] We hypothesized that effective combinations would reduce MYC expression and enhance p16 activity. […] These preclinical data identify potentially useful drug combinations for evaluation in drug-resistant MM and reveal potential mechanisms of combined drug sensitivity.
Described herein is the primary MIPE qHTS used to cherrypick compounds. Validated compounds were then further tested for potential synergistic activiy.
[1] Peat TJ, Gaikwad SM, Dubois W, Gyabaah-Kessie N, Zhang S, Gorjifard S, Phyo Z, Andres M, Hughitt VK, Simpson RM, Miller MA, Girvin AT, Taylor A, Williams D, D'Antonio N, Zhang Y, Rajagopalan A, Flietner E, Wilson K, Zhang X, Shinn P, Klumpp-Thomas C, McKnight C, Itkin Z, Chen L, Kazandijian D, Zhang J, Michalowski AM, Simmons JK, Keats J, Thomas CJ, Mock BA. Drug combinations identified by high-throughput screening promote cell cycle transition and upregulate Smad pathways in myeloma. Cancer Lett. 2023 Aug 1;568:216284. doi: 10.1016/j.canlet.2023.216284. Epub 2023 Jun 24. PMID: 37356470; PMCID: PMC10408729.
SEQUENCE No. (e.g., 1, 2, 3, etc.); […] (e.g., Cells, Incubation, Reagent, etc.); VALUE and DESCRIPTION.
1; Cells; 5 uL; white, solid bottom 1536-well Greiner assay plate.
2; Compounds; 23 nL; Kalypsis pin tool (Wako USA) equipped with a 1536-well pin head to transfer to the assay plates.
3; Incubation; 48 hours; 37C incubation.
4; Reagent;5uL; CellTiter Glo (Promega).
5; Detector; 425V; Luminescence; Viewlux PerkinElmer.
NOTES (numbers refer to Sequence numbers above)
1. The cell-based screening methods employed in this study were like those previously published. Briefly, the corresponding myeloma cell lines were screened in 1,536-well plates with 500 cells, 5-uL per well for inhibition of cell viability (assessed by measuring ATP levels with CellTiterGlo).
2. NCATS MIPE 4.0 library of approved and investigational drugs were added using the Kalypsis pin tool. Wells treated with DMSO only for 100% viability and media only wells for 0% viability were used as controls.
3. The assay plates were covered and incubated for 48 hours in a 37C, 5% CO2 incubator with controlled humidity.
4. After 48 hours, CellTilter-GloTM luminescent substrate mix (Promega) reagent was added to the assay plate and plates we incubated for 5 min at room temperature.
5. Signal was measured as median relative luminescence units on a ViewLux (PerkinElmer) multiplate reader.
[1] Heske CM, Davis MI, Baumgart JT, Wilson K, Gormally MV, Chen L, Zhang X, Ceribelli M, Duveau DY, Guha R, Ferrer M, Arnaldez FI, Ji J, Tran HL, Zhang Y, Mendoza A, Helman LJ, Thomas CJ. Matrix Screen Identifies Synergistic Combination of PARP Inhibitors and Nicotinamide Phosphoribosyltransferase (NAMPT) Inhibitors in Ewing Sarcoma. Clin Cancer Res. 2017 Dec 1;23(23):7301-7311. doi: 10.1158/1078-0432.CCR-17-1121. Epub 2017 Sep 12. PMID: 28899971; PMCID: PMC6636827.
Potency is read from the fitted curve at half-maximal effect.

**Q.** For `COc1ccc2c(c1)c(CC(=O)OCC(=O)O)c(C)n2C(=O)c1ccc(Cl)cc1`, which Potency is on record?
**A.** The Potency was “inactive”.

**Q.** For `NC(=O)N1c2ccccc2CC(=O)c2ccccc21`, which Potency is on record?
**A.** The Potency was “inactive”.

**Q.** Which Potency does the source give for `CC1CC2C3CCC4=CC(=O)C=C[C@]4(C)[C@@]3(F)[C@@H](O)C[C@]2(C)[C@@]1(O)C(=O)CO` (stereo not given in full) here?
**A.** The Potency was 0.209 µM (active).

**Q.** With `CC1(C)[C@H](C(=O)O)N2C(=O)C[C@H]2S1(=O)=O` as the molecule, how does the Potency read?
**A.** Its Potency is “inactive”.

**Q.** For `COc1cc2ncnc(Nc3cccc(Cl)c3)c2cc1OC`, which Potency is on record?
**A.** The Potency was 20.9 µM (active).

**Q.** Which Potency does the source give for `CN(C)c1ccc(C(=C2C=CC(=[N+](C)C)C=C2)c2ccc(N(C)C)cc2)cc1` here?
**A.** The Potency was 0.0118 µM (active).

**Q.** Which Potency does the source give for `CCn1cc(C(=O)O)c(=O)c2cc(F)c(N3CCNCC3)nc21` here?
**A.** The Potency was “inactive”.

**Q.** With `CN(C)CCc1c[nH]c2ccc(C[C@H]3COC(=O)N3)cc12` as the molecule, how does the Potency read?
**A.** Its Potency is “inactive”.

**Q.** With `CNCC[C@H](Oc1cccc2ccccc12)c1cccs1` as the molecule, how does the Potency read?
**A.** The Potency was 2.96 µM (active).

**Q.** For `N=C(N)c1ccc(OCCCCCOc2ccc(C(=N)N)cc2)cc1`, which Potency is on record?
**A.** Its Potency is 2.96 µM (active).

**Q.** Which Potency does the source give for `CC1=CC(=O)c2ccccc2C1=O` here?
**A.** Its Potency is 9.35 µM (active).

**Q.** With `CCOCC(O)COc1ccc(NC(=O)CC[S+](C)C)cc1` (stereo not given) as the molecule, how does the Potency read?
**A.** The Potency was “inactive”.

**Q.** With `COC(=O)Nc1nc2ccc(S(=O)c3ccccc3)cc2[nH]1` (stereo not given) as the molecule, how does the Potency read?
**A.** The Potency was 16.6 µM (active).

**Q.** Which Potency does the source give for `C[C@@H]1CN(c2c(F)c(N)c3c(=O)c(C(=O)O)cn(C4CC4)c3c2F)C[C@H](C)N1` here?
**A.** Its Potency is “inactive”.

**Q.** With `O=C(NCC1CN(c2ccc(N3CCOCC3=O)cc2)C(=O)O1)c1ccc(Cl)s1` (stereo not given) as the molecule, how does the Potency read?
**A.** The Potency was 16.6 µM (active).

**Q.** For `COc1nc(N)nc2c1ncn2[C@@H]1O[C@H](CO)[C@@H](O)[C@@H]1O`, which Potency is on record?
**A.** Its Potency is “inactive”.

**Q.** With `O=C(N[C@H](CO)[C@H](O)c1ccc([N+](=O)[O-])cc1)C(Cl)Cl` as the molecule, how does the Potency read?
**A.** The Potency was “inactive”.

**Q.** Which Potency does the source give for `CCCc1cc(C(N)=S)ccn1` here?
**A.** Its Potency is “inactive”.

**Q.** With `Cc1noc(NS(=O)(=O)c2ccc(N)cc2)c1C` as the molecule, how does the Potency read?
**A.** The Potency was “inactive”.

**Q.** With `CCN1CCCC1CNC(=O)c1cc(S(N)(=O)=O)ccc1OC` (stereo not given) as the molecule, how does the Potency read?
**A.** The Potency was 2.09 µM (active).

**Q.** With `CCCc1nc(C)c2c(=O)[nH]c(-c3cc(S(=O)(=O)N4CCN(CC)CC4)ccc3OCC)nn12` as the molecule, how does the Potency read?
**A.** Its Potency is 5.26 µM (active).

**Q.** With `CCOC(=O)[C@H](CCc1ccccc1)N[C@H]1CS[C@H](c2cccs2)CN(CC(=O)O)C1=O` as the molecule, how does the Potency read?
**A.** Its Potency is 5.9 µM (active).

**Q.** For `COC(c1ccccc1)(c1ccccc1)[C@H](Oc1nc(C)cc(C)n1)C(=O)O`, which Potency is on record?
**A.** Its Potency is “inactive”.

**Q.** Which Potency does the source give for `NC(=O)c1ccc2[nH]ccc2c1` here?
**A.** The Potency was “inactive”.

**Q.** For `NCCCC(O)(P(=O)(O)O)P(=O)(O)O`, which Potency is on record?
**A.** The Potency was 16.6 µM (active).

**Q.** Which Potency does the source give for `CNS(=O)(=O)CCc1ccc2[nH]cc(C3CCN(C)CC3)c2c1` here?
**A.** Its Potency is 0.935 µM (active).

**Q.** With `COC(=O)Nc1nc2ccc(C(=O)c3ccccc3)cc2[nH]1` as the molecule, how does the Potency read?
**A.** Its Potency is 3.72 µM (active).

**Q.** For `NC(=O)c1cccc(N)c1`, which Potency is on record?
**A.** Its Potency is “inactive”.

**Q.** For `CCOc1cc(N)c(Cl)cc1C(=O)NCC1CN(Cc2ccc(F)cc2)CCO1` (stereo not given), which Potency is on record?
**A.** Its Potency is “inactive”.

**Q.** With `CCCCc1oc2ccc(NS(C)(=O)=O)cc2c1C(=O)c1ccc(OCCCN(CCCC)CCCC)cc1` as the molecule, how does the Potency read?
**A.** Its Potency is 16.6 µM (active).

**Q.** Which Potency does the source give for `CN1CCCC(n2nc(Cc3ccc(Cl)cc3)c3ccccc3c2=O)CC1` (stereo not given) here?
**A.** The Potency was 1.32 µM (active).

**Q.** For `S=P(N1CC1)(N1CC1)N1CC1`, which Potency is on record?
**A.** Its Potency is “inactive”.

**Q.** For `CCOC(=O)[C@H](CCc1ccccc1)N[C@H]1CCc2ccccc2N(CC(=O)O)C1=O`, which Potency is on record?
**A.** The Potency was 20.9 µM (active).

**Q.** Which Potency does the source give for `CC(=O)CC(c1ccccc1)c1c(O)c2ccccc2oc1=O` (stereo not given) here?
**A.** Its Potency is “inactive”.

**Q.** For `CC1=C(C(=O)O)N2C(=O)[C@@H](NC(=O)C(N)c3ccccc3)[C@H]2SC1` (stereo not given in full), which Potency is on record?
**A.** Its Potency is “inactive”.

**Q.** With `NNC(=O)c1ccncc1` as the molecule, how does the Potency read?
**A.** The Potency was “inactive”.

**Q.** For `Nc1nc(=S)c2[nH]cnc2[nH]1`, which Potency is on record?
**A.** The Potency was 1.48 µM (active).

**Q.** Which Potency does the source give for `CNC(=O)c1cc(Oc2ccc(NC(=O)Nc3ccc(Cl)c(C(F)(F)F)c3)cc2)ccn1` here?
**A.** The Potency was 6.62 µM (active).

**Q.** Which Potency does the source give for `C[C@@H](CN1CC(=O)NC(=O)C1)N1CC(=O)NC(=O)C1` here?
**A.** Its Potency is 9.35 µM (active).

**Q.** For `CNNCc1ccc(C(=O)NC(C)C)cc1`, which Potency is on record?
**A.** The Potency was 5.26 µM (active).
